The supplement of paper PMC10720658
± gives the standard deviation of the averaged measurements.

tested on: AEK1 (Tb927.3.2440); assay: percent reduction in TR-FRET probe signal relative to DMSO control; higher = stronger displacement of ATP-site probe (binding); settings: 1 µM; incubation time 1 h

SMILES | percent reduction in TR-FRET probe signal
NC(=O)c1ccc(N(C(N)=O)c2c(F)cccc2F)nc1-c1ccc(F)cc1F | -4.77 ± 9.4%
C=CC(=O)Nc1cccc(Oc2nc(Nc3ccc(N4CCN(C)CC4)cc3)ncc2Cl)c1 | 1.06 ± 9.5%
COc1cc2nccc(Oc3ccc(NC(=O)C4(C(=O)Nc5ccc(F)cc5)CC4)cc3)c2cc1OC | -3.97 ± 6.1%
CN1CCN(c2ccc(C(=O)Nc3n[nH]c4ccc(Cc5cc(F)cc(F)c5)cc34)c(NC3CCOCC3)c2)CC1 [Entrectinib (RXDX-101)] | -3.42 ± 2.4%
Cc1c(F)cc(C(=O)NC2CC2)cc1-c1ccc(C(=O)NCC(C)(C)C)cn1 | -10 ± 9.6%
CCn1c(N)c(C(=O)NC)c(=O)c2ccc(C#C[C@@](C)(O)COC)nc21 | 10.3 ± 4.8%
CS(=O)(=O)O.O=C(Nc1cccc(Cl)c1)Nc1ncc(CCNc2ncnc3ccsc23)s1 [SNS-314 Mesylate] | 0.813 ± 5%
CNC(=O)c1nn(C)c2c1C(C)(C)Cc1cnc(Nc3ccc(N4CCN(C)CC4)cc3)nc1-2 | -3.55 ± 7.5%
Cn1cnc(N)c2ncnc1-2 [3-Methyladenine (3-MA)] | -2.13 ± 5.3%
CCN1CCN(Cc2ccc(Nc3ncc(F)c(-c4cc(F)c5nc(C)n(C(C)C)c5c4)n3)nc2)CC1 | -4.88 ± 6.8%
C=CC(=O)Nc1cccc(Nc2nc(Nc3ccc(NC4CN(CCF)C4)cc3OC)ncc2C(F)(F)F)c1 | -12.2 ± 9.2%
FC(F)c1nc2ccccc2n1-c1nc(N2CCOCC2)nc(N2CCOCC2)n1 | -1.21 ± 9.1%
